# VACV Venus inh: inhibitors of vaccinia virus (Venus reporter); Vaccinia virus Venus reporter expression, fluorescence; 330,000 compounds, 0.46% hits; Potency, µM (doses to about 36.5 µM), for the others: at the highest dose activity change, negative = inhibition, most hits filed as inhibitors; calls by dose curve; tested in A549 cells; note: nearly all actives have a fitted effect of over 30% in size
# VACV mCherry inh: inhibitors of vaccinia virus infection (mCherry reporter signal). Potency, µM (series often up to 36.5 µM), without a hit: at the highest dose activity change, negative = inhibition, hits mostly inhibitors. Vaccinia virus mCherry reporter infection, fluorescence. 310,000 compounds, 0.63% hits; calls by dose curve; tested in A549 cells; note: nearly all actives have a fitted effect of over 35% in size
# HCV inh: inhibitors of hepatitis C virus infection. Huh7.5.1 HCVcc-Cre infection, luciferase reporter, 44 h. Potency, µM (titrated, usually from 41.8 µM), for inactives: at the top dose activity change, negative = inhibition, most hits filed as inhibitors. 340,000 compounds, 3.4% hits; active = well fitted inhibition curve with a large enough effect; inconclusive = small, poorly fitted or top-dose-only effect, or another doubt; inactive = no such curve, though single readings can be large or run the other way
#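 A cell-based infection assay in which seeded cells (1,000 per well) receive test compound after 4 h, are inoculated with HCVcc-Cre at approximately 0.5 moi, and are incubated 44 h before luminescence detection.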
# Numbers without * were called inactive; i = inactive; ? = inconclusive; / = no result given; [ ] = another dose, or the depositor's remark. Rows were chosen to be rich in hits. Some 3.3% of all compounds tested hit in one or more screens of this group. % is set by controls: 0 for no effect and ±100 for the full control effect; potency is the fitted concentration of half-maximal effect.
SMILES,VACV Venus inh,VACV mCherry inh,HCV inh
CN(CC(=O)Nc1ccc(Cl)cc1)c1ccc(S(=O)(=O)N2CCCCC2)cc1[N+](=O)[O-],?,-15%,13µM*
CC(=O)NS(=O)(=O)c1ccc(NS(=O)(=O)c2ccccc2[N+](=O)[O-])cc1,-12%,-13%,19%
CCc1ccc2oc(-c3ccc(OC)cc3)cc(=Nc3cccc(C(=O)O)c3)c2c1,-17%,?,?
COC(=O)c1ccc(COc2ccccc2/C=N/NS(=O)(=O)c2ccccc2)cc1,/,/,10µM*
[O-]/C(=C(\C(=S)Nc1ccc(SC(F)F)cc1)[n+]1ccccc1)c1ccc(Cl)cc1Cl,-15%,i,13µM*
Cc1ccc(C(=O)N2CCN(c3ccc(NC(=O)c4ccc5c(c4)OCCO5)cc3)CC2)cc1,-8%,-23%,2.8µM*
Cc1ccc(C(=O)Nc2ccc(Nc3ccccc3)cc2)cc1C,-11%,?,?
CC(=O)c1c(C)[nH]c(C(=O)OCc2c(F)cccc2Cl)c1C,-28%,?,10µM*
CCN1CCN(CCOc2ccc(Cl)cc2)CC1,-6%,i,-19%
CCc1cc(C(=O)N2CCCC(N3CCN(c4cccc(C(F)(F)F)c4)CC3)C2)n(C)n1 (stereo not drawn),/,/,10µM*
COC(=O)C1=C(C)N(Cc2cccnc2)C(=O)/C1=C\c1sccc1C,-17%,?,11µM*
CCOCCCn1c(=NC(=O)c2ccco2)c(C(=O)OCC)cc2c(=O)n3cccc(C)c3nc21,/,/,11µM*
CCc1cc2c(NCC(=O)O)ncnc2s1,-9%,/,3%
O=C(NCc1ccc2c(c1)OCO2)C(=O)NCC1OCCCN1S(=O)(=O)c1ccc(F)cc1 (stereo not drawn),/,/,-1%
O=C(c1ccc2c(c1)OCO2)N1CCC2(CC1)Oc1ccc(F)cc1C(=O)C21CC(c2ccc(Cl)cc2)=NO1 (stereo not drawn),-20%,i,10µM*
CCC[N+](C)(C)c1ccc(/C=C/c2ccnc3ccccc23)cc1,i,i,/
COc1ccc(OC)c(CCNC(=O)C(C)n2nc(C)c3c(C)n(-c4ccccc4)nc3c2=O)c1 (stereo not drawn),-12%,i,?
CCCOc1ccc(C(=O)Nc2ccc(S(=O)(=O)NC3=NCCCCC3)cc2)cc1,?,8.9µM*,?
O=C(Nc1cccc(S(=O)(=O)N2CCCCC2)c1)c1cc2ccccc2o1,-17%,-10%,?
COc1ccc([C@H]2C[C@H](n3cc(COC(=O)c4ccccc4)nn3)[C@@H](O)CN2CC2CCCCC2)cc1,-23%,-15%,/
Cc1cccc(CSc2nc3c(sc4ccccc43)c(=O)n2CCC(=O)NC(C)C)c1,-3%,-12%,/
Cc1ccc(C(=O)Nc2ccc(C(=O)N/N=C/c3c[nH]c4ccccc34)cc2)cc1,-19%,i,?
O=C(Nc1cc(Cl)ccc1N1CCOCC1)c1ccc2c(c1)OCO2,-14%,-1%,/
COc1ccc(CN(Cc2ccccc2)C(=O)C2CC2)cc1COc1ccc(NC(C)=O)cc1,-29%,-11%,/
O=C(NCCCN1CCOCC1)c1cc(-c2ccccc2)nc2ccccc12,-9%,i,3%
SMILES,VACV Venus inh,VACV mCherry inh,HCV inh
COc1cc2c(cc1OC)C(COc1ccccc1OC)N(C(C)=O)CC2 (stereo not drawn),/,/,28%
COc1cc(OC)c(NC(=O)CCn2cnc3onc(-c4ccc(F)cc4)c3c2=O)cc1Cl,-15%,-19%,/
COc1cc(/C=C/C(=O)Nc2ccc(C)cc2)cc(OC)c1OC,-20%,-33%,?
Cc1ccc(NC2=C(NCCO)C(=O)c3ccccc3C2=O)cc1,-26%,?,5%
COc1ccc(CNC(=O)CCCN2C(=O)c3cccnc3Oc3ccc(Cl)cc32)cc1,-5%,-12%,/
O=C(N/N=C/c1c[nH]c2ccccc12)c1cc(Br)ccc1O,/,/,15%
O=C(CSc1nc2c([nH]c3ccccc32)c(=O)n1-c1ccc(Cl)cc1)NCc1ccccc1,-7%,-14%,/
COc1ccccc1NC(=O)Nc1nc(CC(=O)NC2CCCC2)cs1,-24%,-3%,?
Cc1nc2nc(NC(=O)c3ccccc3F)[nH]n2c(=O)c1Cl,-9%,-10%,/
Cc1cc(C)cc(OCCn2ccnc2)c1,/,/,6.3µM*
Cc1ccccc1Nc1nc(-c2cccnc2)nc2ccccc12,-23%,?,?
COc1ccccc1OCCCCNC(C)(C)C,-7%,-16%,5%
CCN(CC)c1ccc(C2C(C(N)=O)=C(C)Nc3nc(SCc4ccccc4Cl)nn32)cc1 (stereo not drawn),-7%,25%,/
COc1cccc(NC(=O)CN(C)CC(=O)Nc2cccc(C(F)(F)F)c2)c1,-17%,i,-20%
O=C(Nc1ccc(C(=O)OCc2cc(=O)n3c4c(sc3n2)CCCC4)cc1)c1ccc(F)cc1,-15%,-20%,/
COc1ccccc1C(C[N+](=O)[O-])c1c(N)n(C)c(=O)n(C)c1=O (stereo not drawn),/,/,11µM*
O=C1N=C(N2CCCCC2)S/C1=C\c1ccccc1F,-21%,-24%,-23%
CCC(C)Cn1cnc2c(Sc3c([N+](=O)[O-])ncn3C)nc(N)nc21 (stereo not drawn),?,16µM*,-27%
COc1cc(C(=O)NCC(=O)NCCN2C(=O)S/C(=C\c3ccccc3Cl)C2=O)cc(OC)c1OC,-22%,-12%,?
COc1ccc(N2C(=O)CC(Cc3ccccc3)C2=O)cc1 (stereo not drawn),/,/,7%
O=C1NC(=O)C(Cc2ccccc2F)(C2CCN(Cc3cccn3-c3cccnc3)CC2)N1 (stereo not drawn),0%,i,/
COc1ccc2sc(-c3ccc(SC)cc3)c(C#CCO)c2c1,?,?,2.8µM*
O=c1ccc2cc3ccoc3c(O)c2o1,-9%,1%,1µM*
CN1CCC2(CC1)Nc1nc(SCc3ccc(Cl)cc3)nn1C1=C2CN(C)CC1,-29%,/,14µM*
Cc1c(C(=O)NCCCN2CCCC2=O)cnn1-c1ncc2c(n1)-c1ccccc1CC2,-25%,?,/
SMILES,VACV Venus inh,VACV mCherry inh,HCV inh
Cc1ccc2nc(CS)[nH]c2c1,7%,25%,/
O=C(Nc1nnc(-c2ccc(F)cc2)o1)c1cccc([N+](=O)[O-])c1,?,?,13µM*
O=c1c2ccccc2nc2n1C(CSc1ccccc1)CS2 (stereo not drawn),2%,-15%,17%
O=C(c1ccc2c(=O)n(Cc3ccco3)c(=S)[nH]c2c1)N1CCN(Cc2ccc3c(c2)OCO3)CC1,?,-22%,/
Cc1nc(CN2CCN(C(=O)CC3(c4ccccc4Cl)CC(=O)N(C)C3=O)CC2)cs1 (stereo not drawn),2%,-7%,/
CC(C)(C)c1ccc(C2=NC(C)(C)N(CC(=O)Nc3ccc(F)c(F)c3)C2=O)cc1,-20%,-16%,/
COc1ccc(NC(=O)c2n[nH]c(=O)c3ccccc23)cc1S(=O)(=O)N1CCCCC1,-27%,?,11µM*
O=C1c2ccccc2-c2n[nH]c(=O)c3ccc(N4CCCCC4)c1c23,?,?,11µM*
OCC[C@H]1C[C@H](O)[C@@H](O)[C@]2(CCc3ccccc3CO2)O1,-19%,-8%,0.56µM*
COc1cc(/C=N\Nc2nncn2N)ccc1OC(C)=O,20µM*,16µM*,22%
